Compounds without any hit were thinned out: in the full panel of roughly 83,000, 20% have a hit.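 Note: values are percent growth. 100 is the growth of untreated cells, values between 100 and 0 indicate rising inhibition; between -100 and 0 indicates cell death.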 Active and inactive are the calls of the source.
tested on: HCT-116 colon; test: NCI-60 one-dose screen, 48 h (100 = growth as untreated, 0 = no growth, -100 = all killed); details: 10 µM unless noted
Description: Growth inhibition of the HCT-116 human tumor cell line is measured as a screen for anti-cancer activity. Cells are grown in 96 well plates and exposed to the test compound for 48 hours. Compounds are tested at a single concentration, which is 10^-5 M for most compounds. The reported endpoint is percent growth (GI% or GIPRCNT), where numbers from 0 - 100% represent growth inhibition, and numbers from -100% - 0 represent cell death. For example, a value of 40 represents 60% growth inhibition. A value of 0 means no net growth occurred over the course of the experiment. A value of -40 indicates 40% of cells at the beginning of the experiment died by the end of the experiment. A value of -100 means all cells are dead at the end of the experiment.
NCI-60 Human Tumor Cell Lines Screen was performed using the standard one-dose NCI protocol, which is described in more detail at https://dtp.cancer.gov/discovery_development/nci-60/default.htm.
Compounds with GIPRCNT values below 10 were considered active. Activity score was based on GIPRCNT using the following formula: […]
Score is 0 for GIPRCNT values of 100 or above, 50 for GIPRCNT values of 0, and 100 for GIPRCNT values of -100.

| SMILES | growth |
| --- | --- |
| Cc1nc(Nc2ccc(NC(=S)Nc3ccccc3)cc2)nc2nc(Nc3cccc(Cl)c3)[nH]c(=O)c12 | 94.4% (inactive) |
| O=C1/C(=C/c2ccc([N+](=O)[O-])cc2)COc2ccc(O)c(O)c21 | -34.3% (active) |
| CCOc1cc(C2C(Cl)C(=O)N2n2cnnc2)ccc1O (stereo not given) | 93.3% (inactive) |
| COc1ccc(/C(C)=C(\c2ccc(Cl)cc2)c2ccc(OCCN3CCCCC3)cc2)cc1F | 19.7% (inactive) |
| CCNCCNc1cc(-c2ccc(F)cc2)c(C#N)c2nc3ccccc3n12 | 24.5% (inactive) |
| COc1cc2nc(Nc3ccc(F)cc3)nc(N)c2cc1OC | 89.4% (inactive) |
| COc1cc2ccccc2cc1C(=O)NC(=S)Nc1ccc(-c2nc3ccccc3[nH]2)cc1 | 82% (inactive) |
| CCOC(=O)c1c(C)[nH]c(C(=O)CCC(=O)OC)c1C | 81% (inactive) |
| N#C/C(=C\c1ccc(Br)cc1)n1nnc2cc(Cl)c(Cl)cc21 | 22.2% (inactive) |
| O=C1CCC(N2C(=O)c3cccc(NCCCC4CCN(CCNC(=O)c5cc6c(o5)C(=O)c5ccccc5C6=O)CC4)c3C2=O)C(=O)N1 (stereo not given) | -56.9% (active) |
| C[C@@H]1CC[C@@H]2[C@@H]1[C@H](OC(=O)/C=C/c1ccccc1)[C@]1(C3CCCCC3)C[C@@H](NC(=O)CO)[C@@]2(C)O1 | 85.7% (inactive) |
| CCOc1ccc(S(=O)(=O)c2ccc(C)cc2)c2c1no[n+]2[O-] | 80.4% (inactive) |
| Cc1nc(Nc2ccc(NC(=S)Nc3ccccc3)cc2)nc2nc(SCc3ccccc3)[nH]c(=O)c12 | 112% (inactive) |
| O=C(c1ccccc1)c1ccc(N2C(=O)C3C4c5ccccc5C(/C=C/C(=O)c5ccccn5)(c5ccccc54)C3C2=O)cc1 (stereo not given) | -27.4% (active) |
| O=c1oc2ccc(Cl)cc2cc1-c1cs/c(=N/N=C\c2ccc(Cl)cc2)n1/N=C/c1ccc(Cl)cc1 | 91.9% (inactive) |
| CCCCN1CCN(c2ccc3nc(-c4ccc5nc(-c6cc(OC)c(OC)c(OC)c6)[nH]c5c4)[nH]c3c2)CC1 | 41.1% (inactive) |
| O=C1Nc2ccccc2SC1C1SC(=S)N(Cc2ccccc2)C1=O (stereo not given) | 42.8% (inactive) |
| Fc1ccc(Nc2ccc3cc(OCCCN4CCOCC4)ccc3n2)cc1F | 47.7% (inactive) |
| CSc1ccc(Cl)c(C(=O)Nc2sccc2C(N)=O)c1 | 109% (inactive) |
| COc1ccc(OC)c(Nc2nc3nonc3nc2Nc2cc(OC)ccc2OC)c1 | 17.6% (inactive) |

| SMILES | growth |
| --- | --- |
| COc1ccc(OC)c(/C=C2\COc3ccc(O)cc3C2=O)c1 | 66.9% (inactive) |
| O=C(NC1CCOCC1)c1ccc2c(c1)CN(c1ncc(Cc3cccc(-n4cccn4)c3)s1)CC2 | 47.6% (inactive) |
| O=C1NC(=S)S/C1=C\N1N=C(c2ccc(Cl)cc2)CC1c1ccc(F)cc1 (stereo not given) | 81.9% (inactive) |
| N#Cc1cnn2c(-c3ccc(Cl)cc3)nc(NCCc3ccccc3)nc12 | 81.5% (inactive) |
| COc1cc(C(=O)/C=C/c2c(C(F)(F)F)nc3ccccn23)cc(OC)c1OC | -84.3% (active) |
| Cc1nc(Nc2ccc(S(=O)(=O)Nc3cc(C)on3)cc2)c2ccccc2n1 | 109% (inactive) |
| CCNCCNc1cc(-c2cccc(C(F)(F)F)c2)c(C#N)c2nc3ccccc3n12 | -93.9% (active) |
| CCN(CC)CCNc1ccc(C)c2sc3cc(C)ccc3c(=O)c12 | 23.1% (inactive) |
| CNC(=O)c1cc(Oc2ccc3nc(Nc4cc(Cl)cc(Cl)c4)ccc3c2)ccn1 | 49% (inactive) |
| CCN(CC)CCOc1ccc(/C(=C(\C)c2ccc(F)c(OC)c2)c2ccc(Cl)cc2)cc1 | 1.56% (active) |
| O=[N+]([O-])c1ccc(-c2cc3c(Nc4ccc(Sc5nc6ccccc6s5)c(Cl)c4)ncnc3s2)cc1 | 11.9% (inactive) |
| COc1cc(CNC(=O)/C=C/C=C/c2ccc3c(c2)OCO3)ccc1OCc1cn(-c2ccc(Cl)c(Cl)c2)nn1 | -30.6% (active) |
| COc1ccc(-c2cc(-c3cc(OC)ccc3OC)[nH]c(=O)c2C#N)cc1 | 29.9% (inactive) |
| COc1cc(NC(=O)c2cccc(-c3cc(=O)c4c(O)c(OC)c(OC)cc4o3)c2)cc(OC)c1OC | 44.8% (inactive) |
| CCOC(=O)C(O)C(O)(c1ccccc1)c1ccccc1 (stereo not given) | 105% (inactive) |
| COc1ccc(O)c(-c2cc(-c3ccccc3)c(C#N)c(=O)[nH]2)c1 | 89.7% (inactive) |
| N#Cc1c(N)nc2c(nnn2-c2cccc(Br)c2)c1N | 91.3% (inactive) |
| COc1ccccc1C(=O)NC(=S)Nc1ccc(-c2nc3ccccc3[nH]2)cc1 | 13.8% (inactive) |
| CC(C)CCC[C@@H](C)[C@H]1CCC2C3=CCn4c(=O)ccc(=O)n4C3CC[C@@]21C (stereo not given in full) | -100% (active) |
| Cl.Fc1c[c-]c(-c2ccccn2)c(F)c1.[Pt].c1ccc([PH+](c2ccccc2)c2ccccc2[PH+](c2ccccc2)c2ccccc2)cc1 | -68% (active) |
